According to the supplement of paper PMC6411743:
± gives the standard deviation of the averaged measurements. Of roughly 5,400 targets only a part is listed; those with the largest changes were picked by preference.

Biological target: T1, UniProt P35613|P35613-2
T1 sequence (whole entry): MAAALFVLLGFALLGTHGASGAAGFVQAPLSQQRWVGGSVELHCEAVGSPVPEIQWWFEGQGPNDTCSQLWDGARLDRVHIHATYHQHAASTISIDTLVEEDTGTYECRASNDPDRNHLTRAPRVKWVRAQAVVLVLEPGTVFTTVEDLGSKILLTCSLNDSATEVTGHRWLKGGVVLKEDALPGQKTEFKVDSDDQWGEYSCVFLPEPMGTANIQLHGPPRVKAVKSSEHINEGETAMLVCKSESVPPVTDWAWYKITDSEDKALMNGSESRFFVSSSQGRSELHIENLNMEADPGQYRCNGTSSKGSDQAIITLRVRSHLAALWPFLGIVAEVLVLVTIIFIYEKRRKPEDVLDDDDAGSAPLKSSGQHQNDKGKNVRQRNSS
Test: NP40-soluble protein abundance relative to vehicle (solubility fold change) (ratio); higher = more soluble protein in presence of GTP
Procedure: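 Solubility proteome profiling in Jurkat crude lysate. Lysate was treated with Mg-GTP (0.1-10 mM) for 10 min at room temperature and 3 min at 37 °C, then solubilised with 0.8% NP40 and benzonase, followed by ultracentrifugation. Proteins were quantified by TMT10 LC-MS/MS; the value is the NP40-soluble abundance relative to the NP40-processed vehicle, from 3 independent experiments.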

In the case of `Nc1nc2c(ncn2[C@@H]2O[C@H](COP(=O)(O)OP(=O)(O)OP(=O)(O)O)[C@@H](O)[C@H]2O)c(=O)[nH]1` [guanosine triphosphate], the NP40-soluble protein abundance (concentration: 0.1mM) is reported as 0.873 ± 0.045, the NP40-soluble protein abundance (concentration: 0.5mM) is reported as 0.877 ± 0.074 and the NP40-soluble protein abundance (concentration: 1mM) is reported as 0.91 ± 0.042. The NP40-soluble protein abundance (concentration: 2mM) was 0.881 ± 0.081, the NP40-soluble protein abundance (concentration: 4mM) was 0.878 ± 0.062 and the NP40-soluble protein abundance (concentration: 6mM) was 0.91 ± 0.087. It also gave an NP40-soluble protein abundance (concentration: 8mM) of 0.872 ± 0.099 and an NP40-soluble protein abundance (concentration: 10mM) of 0.881 ± 0.065.
